Measurements reported in PubChem BioAssay (NCATS).
Several values for one entry are separate records, joined by “and”; a condition that tells them apart may be missing. Equal values may be shown once. Unmarked numbers belong to inactive results. Records with an inconclusive call do not appear. Entries that show only a call come without a potency. Activity calls are given as the source filed them. Unless noted, the call rests on the fitted dose curve.

Columns and labels:
[1] = molecular target: Nuclear receptor subfamily 1 group I member 3 (Homo sapiens) (UniProt Q14994); experiment: Primary qHTS for antagonist of constitutive androstane receptor (CAR) against the NCATS DSHEA and TCM libraries (AID 1794836; active means well fitted curve in the direction sought with a large enough effect; an effect the other way counts as inactive or inconclusive;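 further: HepG2 cells stably expressing hCAR with CYP2B6 luciferase reporter stimulated by CITCO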)
Sequence of Nuclear receptor subfamily 1 group I member 3 (Homo sapiens) (Q14994 whole entry, looked up): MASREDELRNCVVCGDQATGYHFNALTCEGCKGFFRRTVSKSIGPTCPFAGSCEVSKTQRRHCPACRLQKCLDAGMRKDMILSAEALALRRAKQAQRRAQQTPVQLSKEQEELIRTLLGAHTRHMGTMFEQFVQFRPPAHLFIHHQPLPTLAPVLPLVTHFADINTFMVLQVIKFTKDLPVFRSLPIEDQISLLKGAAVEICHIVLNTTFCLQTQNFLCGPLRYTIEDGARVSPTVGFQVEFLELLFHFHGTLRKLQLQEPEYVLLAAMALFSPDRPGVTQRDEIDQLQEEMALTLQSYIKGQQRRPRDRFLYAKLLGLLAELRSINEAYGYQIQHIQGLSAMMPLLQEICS
In short: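 HepG2-CYP2B6-hCAR cells, attached 5 h, given compounds plus CITCO agonist […], incubated 24 h at 37 C. Luciferase luminescence read, multiplexed with CellTiter-Fluor viability (Ex/Em 405/540 nm).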

[2] = molecular target: Vitamin D3 receptor (Homo sapiens) (UniProt P11473); experiment: qHTS assay for small molecule antagonists of vitamin D receptor signaling (AID 588541);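 further: receptor activated by calcitriol during compound treatment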
Sequence of Vitamin D3 receptor (Homo sapiens) (P11473 whole entry, looked up): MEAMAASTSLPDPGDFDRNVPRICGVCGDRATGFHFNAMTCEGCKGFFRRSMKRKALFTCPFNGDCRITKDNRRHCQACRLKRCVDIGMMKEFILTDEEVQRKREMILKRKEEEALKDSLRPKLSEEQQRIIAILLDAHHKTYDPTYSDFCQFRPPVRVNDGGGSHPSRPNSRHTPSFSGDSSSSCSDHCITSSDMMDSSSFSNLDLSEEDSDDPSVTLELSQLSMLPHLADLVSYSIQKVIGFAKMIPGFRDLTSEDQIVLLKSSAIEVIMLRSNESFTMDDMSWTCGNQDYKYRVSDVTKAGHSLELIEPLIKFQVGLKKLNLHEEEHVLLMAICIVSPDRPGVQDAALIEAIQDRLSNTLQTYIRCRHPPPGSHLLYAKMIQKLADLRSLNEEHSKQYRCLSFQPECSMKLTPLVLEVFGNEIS
In short: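 VDR-UAS-bla HEK293T cells in 2% charcoal-stripped FBS were stimulated with 1-alpha,25-dihydroxyvitamin D3 (3 nM final) plus compound for 16 h at 37 C. The beta-lactamase CCF4 readout was normalized to 50 nM agonist and DMSO, and Hill fits gave IC50.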

[3] = molecular target: Cytochrome P450 3A4 (Homo sapiens) (UniProt P08684); experiment: qHTS Assay for Activators of Cytochrome P450 3A4 (AID 885; active means well fitted curve in the direction sought with a large enough effect; an effect the other way counts as inactive or inconclusive; further: nearly all actives have a fitted effect of over 65% in size)
Sequence of Cytochrome P450 3A4 (Homo sapiens) (P08684 whole entry, looked up): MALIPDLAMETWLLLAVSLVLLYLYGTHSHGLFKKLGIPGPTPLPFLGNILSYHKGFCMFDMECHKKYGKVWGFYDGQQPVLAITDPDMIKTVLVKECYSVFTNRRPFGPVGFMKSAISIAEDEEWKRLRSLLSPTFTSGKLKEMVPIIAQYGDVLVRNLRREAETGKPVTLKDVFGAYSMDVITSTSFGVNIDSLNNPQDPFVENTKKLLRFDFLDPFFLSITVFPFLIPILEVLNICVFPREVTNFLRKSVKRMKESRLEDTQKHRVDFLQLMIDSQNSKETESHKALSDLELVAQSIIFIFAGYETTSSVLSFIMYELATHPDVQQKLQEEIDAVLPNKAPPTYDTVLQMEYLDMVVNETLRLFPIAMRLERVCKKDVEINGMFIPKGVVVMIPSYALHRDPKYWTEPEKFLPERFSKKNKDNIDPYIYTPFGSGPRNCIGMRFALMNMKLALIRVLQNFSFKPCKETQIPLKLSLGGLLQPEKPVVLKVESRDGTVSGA
In short: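 Luminescent readout of luciferin formed from 25 uM Luciferin-PPXE (KM level) by 20 nM CYP3A4 in 200 mM KPO4, with 60 min NADPH-driven reaction at room temperature after 10 min compound exposure. Ketoconazole (57 uM) defined 100% inhibition.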

[4] = molecular target: Peroxisome proliferator-activated receptor delta (Homo sapiens) (UniProt Q03181); experiment: qHTS assay for small molecule antagonists of peroxisome proliferator-activated receptor delta signaling (AID 588535; active means well fitted inhibition curve with a large enough effect in the signal ratio, with a control signal flat, not every such curve was filed as active; the % refers to the signal ratio)
Sequence of Peroxisome proliferator-activated receptor delta (Homo sapiens) (Q03181 whole entry, looked up): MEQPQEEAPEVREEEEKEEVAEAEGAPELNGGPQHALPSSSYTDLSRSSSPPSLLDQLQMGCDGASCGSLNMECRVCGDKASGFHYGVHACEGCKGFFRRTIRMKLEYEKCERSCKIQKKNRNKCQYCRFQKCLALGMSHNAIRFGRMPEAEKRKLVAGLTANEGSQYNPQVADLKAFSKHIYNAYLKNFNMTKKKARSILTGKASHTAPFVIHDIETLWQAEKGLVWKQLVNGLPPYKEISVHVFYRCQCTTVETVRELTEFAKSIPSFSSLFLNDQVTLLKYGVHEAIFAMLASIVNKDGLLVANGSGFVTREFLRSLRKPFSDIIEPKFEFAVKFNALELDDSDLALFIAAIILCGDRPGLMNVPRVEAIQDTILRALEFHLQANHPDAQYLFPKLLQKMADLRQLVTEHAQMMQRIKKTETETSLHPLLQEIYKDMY
In short: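 Fluorescence from CCF4-loaded GeneBLAzer PPAR-delta-UAS-bla HEK293T cells (2 hrs RT loading) quantified reporter inhibition after an 18 hr, 37 C compound exposure across a titration.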

[5] = qHTS assay to identify small molecules that stimulate interleukin-8 (IL-8) secretion (AID 651758; active means well fitted activation curve with a large enough effect in the signal ratio; the % refers to the signal ratio)
In short: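 Compounds are added to THP-1 cells (2000 per well) and left 16 hrs at 37 C. A labeled anti-IL-8 antibody pair is then added, and IL-8 secretion is measured by time-resolved FRET after 1-3 hrs at room temperature.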

[6] = molecular target: Ubiquitin carboxyl-terminal hydrolase 1 (Homo sapiens) (UniProt O94782); experiment: Inhibitors of USP1/UAF1: Pilot qHTS (AID 504865; active means well fitted curve in the direction sought with a large enough effect; an effect the other way counts as inactive or inconclusive;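 further: rhodamine fluorescence freed from ubiquitin-rhodamine substrate followed over time; top concentration of the series differs between compounds; nearly all actives have a fitted effect of over 35% in size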)
Sequence of Ubiquitin carboxyl-terminal hydrolase 1 (Homo sapiens) (O94782 whole entry, looked up): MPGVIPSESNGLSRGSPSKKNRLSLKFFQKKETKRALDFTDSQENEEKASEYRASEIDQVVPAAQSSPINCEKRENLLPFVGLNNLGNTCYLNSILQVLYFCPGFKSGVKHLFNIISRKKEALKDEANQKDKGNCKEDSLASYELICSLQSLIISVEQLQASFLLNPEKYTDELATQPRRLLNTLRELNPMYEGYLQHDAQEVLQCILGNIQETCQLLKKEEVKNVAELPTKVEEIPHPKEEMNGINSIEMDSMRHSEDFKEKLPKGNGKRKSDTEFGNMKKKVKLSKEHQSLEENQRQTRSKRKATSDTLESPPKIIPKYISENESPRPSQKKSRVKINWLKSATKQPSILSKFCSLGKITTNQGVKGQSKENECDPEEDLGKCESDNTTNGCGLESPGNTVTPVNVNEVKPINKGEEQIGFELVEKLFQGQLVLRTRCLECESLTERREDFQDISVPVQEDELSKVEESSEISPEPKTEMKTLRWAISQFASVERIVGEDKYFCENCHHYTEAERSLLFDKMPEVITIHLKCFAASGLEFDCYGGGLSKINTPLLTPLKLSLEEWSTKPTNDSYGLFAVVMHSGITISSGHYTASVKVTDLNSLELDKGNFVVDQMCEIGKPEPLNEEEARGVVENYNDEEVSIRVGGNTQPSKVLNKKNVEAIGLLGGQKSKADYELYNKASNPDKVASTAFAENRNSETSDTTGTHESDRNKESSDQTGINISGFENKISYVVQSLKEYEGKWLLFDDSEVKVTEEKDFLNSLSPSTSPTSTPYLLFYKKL
In short: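 Enzyme-free wells gave the negative control, while test wells held 1nM USP1/UAF1 preincubated with compound for 15 min at room temperature. Ub-Rho at 150nM final started the reaction, and fluorescence at 480/540 nm was recorded kinetically.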

[7] = molecular target: Luciferin 4-monooxygenase (Photinus pyralis) (UniProt P08659); experiment: Biochemical firefly luciferase enzyme assay for NPC (AID 624030; active means well fitted curve in the direction sought with a large enough effect; an effect the other way counts as inactive or inconclusive;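 further: purified P. pyralis luciferase at 10 nM with luciferin and ATP substrate; nearly all actives have a fitted effect of over 70% in size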)
Sequence of Luciferin 4-monooxygenase (Photinus pyralis) (P08659 whole entry, looked up): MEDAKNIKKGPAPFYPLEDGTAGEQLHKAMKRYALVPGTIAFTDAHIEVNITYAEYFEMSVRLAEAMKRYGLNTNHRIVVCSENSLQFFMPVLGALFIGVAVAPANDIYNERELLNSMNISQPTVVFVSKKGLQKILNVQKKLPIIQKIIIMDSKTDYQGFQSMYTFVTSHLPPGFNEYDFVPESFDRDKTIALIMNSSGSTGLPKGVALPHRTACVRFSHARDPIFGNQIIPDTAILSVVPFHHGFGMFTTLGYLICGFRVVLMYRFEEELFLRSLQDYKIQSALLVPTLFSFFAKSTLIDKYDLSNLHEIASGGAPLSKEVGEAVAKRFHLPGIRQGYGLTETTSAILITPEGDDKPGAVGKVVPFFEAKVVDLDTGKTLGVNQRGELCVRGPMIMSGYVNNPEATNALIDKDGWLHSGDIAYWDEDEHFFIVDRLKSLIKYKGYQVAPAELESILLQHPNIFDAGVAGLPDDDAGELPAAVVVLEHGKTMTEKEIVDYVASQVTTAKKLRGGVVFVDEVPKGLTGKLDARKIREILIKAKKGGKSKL
In short: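 Purified P. pyralis luciferase at 10 nM in 50 mM Tris Acetate (final), luminescence read within 5 minutes of enzyme addition to compounds. Activity normalised to PTC124 versus DMSO; concentration-response curves classed by r2, magnitude and activity.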

[8] = qHTS profiling for inhibitors of Plasmodium falciparum proliferation (AID 504749; active means well fitted curve in the direction sought with a large enough effect; an effect the other way counts as inactive or inconclusive; further: nearly all actives have a fitted effect of over 60% in size); details: P. falciparum in erythrocytes, SYBR Green DNA, 72 h, at 28.7 µM (top of the series)
In short: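 Each compound contacts P. falciparum-infected red blood cells for 72 h at 37 C; lysis buffer (Tris, EDTA, saponin, Triton X, SYBR Green I) is added and fluorescence measured next morning; values normalized to controls.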

[9] = molecular target: Androgen receptor (Homo sapiens) (UniProt P10275); experiment: qHTS assay for small molecule agonists of androgen receptor signaling (AID 588515; active means well fitted curve in the direction sought with a large enough effect in the signal ratio, with a control signal flat; the % refers to the signal ratio); details: AR-UAS-bla HEK293, beta-lactamase ratio, agonist 16 h; hits give high values
Sequence of Androgen receptor (Homo sapiens) (P10275 whole entry, looked up): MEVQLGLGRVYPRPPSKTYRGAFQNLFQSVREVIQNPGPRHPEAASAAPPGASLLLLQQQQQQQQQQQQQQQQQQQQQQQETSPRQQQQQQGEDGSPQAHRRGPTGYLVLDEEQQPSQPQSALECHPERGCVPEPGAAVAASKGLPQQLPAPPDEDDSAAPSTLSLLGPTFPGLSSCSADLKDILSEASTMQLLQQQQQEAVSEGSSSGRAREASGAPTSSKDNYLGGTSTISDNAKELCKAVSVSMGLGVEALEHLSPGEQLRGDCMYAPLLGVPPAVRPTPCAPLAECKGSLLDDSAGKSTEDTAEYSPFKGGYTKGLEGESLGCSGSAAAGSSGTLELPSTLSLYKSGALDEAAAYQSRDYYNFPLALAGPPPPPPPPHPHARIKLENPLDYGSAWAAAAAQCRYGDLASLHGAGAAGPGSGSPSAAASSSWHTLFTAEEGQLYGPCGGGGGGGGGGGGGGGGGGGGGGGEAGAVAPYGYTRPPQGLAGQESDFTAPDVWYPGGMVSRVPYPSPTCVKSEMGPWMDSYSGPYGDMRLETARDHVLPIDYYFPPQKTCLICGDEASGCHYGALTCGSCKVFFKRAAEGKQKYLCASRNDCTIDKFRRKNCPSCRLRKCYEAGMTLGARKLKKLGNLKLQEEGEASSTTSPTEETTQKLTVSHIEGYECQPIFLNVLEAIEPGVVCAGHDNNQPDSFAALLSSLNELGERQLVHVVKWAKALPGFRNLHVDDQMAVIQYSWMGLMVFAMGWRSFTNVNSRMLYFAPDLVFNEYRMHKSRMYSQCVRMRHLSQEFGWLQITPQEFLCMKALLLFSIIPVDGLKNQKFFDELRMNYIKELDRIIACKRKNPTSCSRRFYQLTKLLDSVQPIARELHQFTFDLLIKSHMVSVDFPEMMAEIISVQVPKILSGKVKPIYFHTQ
In short: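 Stimulation of an AR-responsive β-lactamase reporter in GripTite HEK293 cells was measured after 16 h compound exposure at 37 °C, via CCF4 fluorescence after 2 h RT. EC50 from Hill fits, normalized to R1881 at 30 nM.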

[10] = molecular target: Androgen receptor (Homo sapiens) (UniProt P10275); experiment: qHTS assay for small molecule antagonists of androgen receptor signaling (AID 588516; active means well fitted curve in the direction sought with a large enough effect in the signal ratio, with a control signal flat, not every such curve was filed as active; the % refers to the signal ratio)
In short: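 Compounds tested in titration against 10 nM R1881 in AR-responsive bla reporter HEK 293 cells; CCF4 fluorescence (460/530 nm) after 16 h exposure gave IC50 and efficacy.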

[11] = qHTS assay for small molecule antagonists of the retinoid-related orphan receptor gamma (ROR-gamma) signaling pathway - cell viability counter screen (AID 720652; active means well fitted curve in the direction sought with a large enough effect in the repeat runs; an effect the other way counts as inactive or inconclusive;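 further: CHO reporter cells with doxycycline-induced ROR-gamma expression; compound exposure lasted 16 hr before ATP read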)
In short: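 Cytotoxicity counter screen: intracellular ATP (CellTiter-Glo luminescence) measured in the doxycycline-induced CHO RORE-luciferase reporter line after 16 hr compound exposure at 37 C, 5% CO2.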

In the case of C=C[C@](C)(O)CCC=C(C)C, the Potency [1] is reported as “inactive”.
With O=C(O[C@@H]1Cc2c(O)cc(O)cc2O[C@@H]1c1ccc(O)c(O)c1)c1cc(O)c(O)c(O)c1 the Potency [1] was “inactive”.
For C=C1CC[C@H](O)C/C1=C\C=C1/CCC[C@]2(C)[C@@H]([C@H](C)CC[C@H](C)C(C)C)CC[C@@H]12, the Potency [1] was “inactive”.
In the case of O=c1cc(-c2ccc(O)c(O)c2)oc2cc(O[C@@H]3O[C@@H](CO)[C@@H](O)[C@@H](O)[C@H]3O)cc(O)c12, the Potency [1] is reported as “inactive”.
For O=C(O)CC(O)(C(=O)O)C(O)C(=O)O (centres undefined), the Potency [1] was “inactive”.
For CCCCCCC/C=C/C(=O)CCc1ccc(O)c(OC)c1, the Potency [1] was “inactive”.
In the case of CC(=O)O[C@H]1[C@H](O[C@H]2CC[C@]34C[C@]35CC[C@]3(C)[C@@H]([C@@]6(C)CC[C@@H](C(C)(C)O)O6)[C@@H](O)C[C@@]3(C)[C@@H]5C[C@H](O[C@@H]3O[C@H](CO)[C@@H](O)[C@H](O)[C@H]3O)[C@H]4C2(C)C)OC[C@@H](O)[C@@H]1O, the Potency [1] is reported as “inactive”.
In the case of CN=C=S, the outcome [2] is reported as “inactive”.
With Cc1ccccc1N the Potency [3] was “inactive”, the Potency [4] was “inactive” and the Potency [5] was “inactive”.
With CCC[CH2][Sn]([Cl])([Cl])[Cl] the Potency [4] was “inactive”.
In the case of c1nc[nH]n1, the Potency [3] is reported as “inactive” and the outcome [2] is reported as “inactive”.
For C[C@]12CC[C@H]3[C@@H](CCC4=CC(=O)CC[C@@]43C)[C@@H]1CC[C@@H]2O, the Potency [6] was “inactive”, the Potency [7] was “inactive” and the activity, negative = inhibition ([8]; parasite line A) was -11.8%. It also gave an activity, negative = inhibition ([8]; parasite line B) of -14.6%.
For c1ccc(-c2ccccc2)cc1, the activation [9] was -1.76% and -0.536%, the Potency [10] was “inactive” and the Potency [4] was “inactive”. For the same compound, the Potency [5] was “inactive”.
With Cc1ccc([N+](=O)[O-])cc1C the outcome [2] was “inactive”, the Potency [5] was “inactive” and the Potency [11] was “inactive”.
With O=NN(c1ccccc1)c1ccccc1 the Potency [4] was “inactive”, the Potency [5] was “inactive” and the Potency [11] was “inactive”.
In the case of O=C(Cl)/C=C/C(=O)Cl, the activation [9] is reported as 8.8%, the Potency [10] is reported as “inactive” and the Potency [11] is reported as “inactive”.
For CC(O)CCl (centres undefined), the outcome [2] was “inactive”.
With OCC(Br)CBr (centres undefined) the Potency [4] was “inactive”, the outcome [2] was “inactive” and the Potency [11] was “inactive”.
In the case of CCCC(=O)Cl, the Potency [5] is reported as “inactive”.
For Clc1cccc(C(Cl)(Cl)Cl)n1, the Potency [3] was “inactive”, the activation [9] was -4.18% and the Potency [10] was “inactive”. For the same compound, the Potency [5] was “inactive”.
With O=C(Cl)C(Cl)(Cl)Cl the Potency [11] was “inactive”.
For Clc1nc(Cl)nc(Nc2ccccc2Cl)n1, the outcome [2] was “inactive” and the Potency [11] was “inactive”.
In the case of ClCBr, the Potency [4] is reported as “inactive”, the outcome [2] is reported as “inactive” and the Potency [5] is reported as “inactive”. The Potency [11] was “inactive”.
In the case of CCOP(=S)(OCC)Oc1ccc([N+](=O)[O-])cc1, the Potency [3] is reported as “inactive”, the Potency [4] is reported as “inactive” and the Potency [11] is reported as “inactive”.
For CC(C)(OO)c1ccccc1, the Potency [4] was “inactive”.
In the case of CCOP(=S)(OCC)SCSC(C)(C)C, the Potency [11] is reported as “inactive”.
For C=C(Cl)Cl, the activation [9] was 2.29%, the Potency [10] was “inactive” and the Potency [4] was “inactive”. For the same compound, the Potency [5] was “inactive” and the Potency [11] was “inactive”.
In the case of ClC(Cl)=C(Cl)Cl, the Potency [5] is reported as “inactive”.
For COc1ccc(N)cc1, the Potency [3] was “inactive”, the Potency [5] was “inactive” and the Potency [11] was “inactive”.
For [O-][Br+2]([O-])O, the activation [9] was 4.89% and 1.1%, the Potency [10] was “inactive” and the Potency [5] was “inactive”. For the same compound, the Potency [11] was “inactive”.
With Clc1ccc2ccccc2c1 the activation [9] was 11.2%, the Potency [10] was “inactive” and the outcome [2] was “inactive”. For the same compound, the Potency [11] was “inactive”.
For C[N+](C)(C)Cc1ccccc1, the outcome [2] was “inactive”, the Potency [5] was “inactive” and the Potency [11] was “inactive”.
For C=CC(=C)C, the outcome [2] was “inactive”.
In the case of CCOc1ccc(N)cc1, the Potency [5] is reported as “inactive” and the Potency [11] is reported as “inactive”.
With CC(C)(C)OOC(C)(C)C the Potency [5] was “inactive”.
In the case of C=CC(C)=O, the Potency [4] is reported as “inactive”.
With C=CCOC(=O)c1ccccc1N the Potency [10] was “inactive”, the Potency [4] was “inactive” and the Potency [5] was “inactive”. For the same compound, the Potency [11] was “inactive”.
For c1ccc2c(c1)CCCC2, the activation [9] was -2.87% and the Potency [10] was “inactive”.
With Nc1c(Cl)c(Cl)nc(C(=O)O)c1Cl the Potency [5] was “inactive”.
For Nc1ccccc1Cl, the activation [9] was 9.37% and the Potency [4] was “inactive”.
With CC(C)(c1ccccc1)c1ccc(O)cc1 the Potency [3] was “inactive”, the outcome [2] was “inactive” and the Potency [5] was “inactive”.
With Cc1ccc2ccccc2c1 the activation [9] was 23%, the Potency [10] was “inactive” and the Potency [4] was “inactive”. The Potency [11] was “inactive”.
With C=CCOC(C)=O the activation [9] was -7.35% and the Potency [11] was “inactive”.
In the case of ClC(Cl)(Cl)c1ccccc1, the outcome [2] is reported as “inactive”.
With C=CC(=O)OCC the Potency [11] was “inactive”.
In the case of Oc1ccc(Cl)cc1Cl, the Potency [11] is reported as “inactive”.
For CCSC(=O)Cl, the activation [9] was 5.7%, the Potency [10] was “inactive” and the Potency [11] was “inactive”.
For CCCCCCCC(=O)Cl, the Potency [5] was “inactive” and the Potency [11] was “inactive”.
For c1ccc(OP(Oc2ccccc2)Oc2ccccc2)cc1, the outcome [2] was “inactive” and the Potency [5] was “inactive”.
For CCCCOCCOP(=O)(OCCOCCCC)OCCOCCCC, the Potency [3] was “inactive”, the Potency [4] was “inactive” and the outcome [2] was “inactive”. The Potency [11] was “inactive”.
For C1CCC2CCCCC2C1 (centres undefined), the Potency [4] was “inactive”.
For C=C(C)C#N, the outcome [2] was “inactive” and the Potency [11] was “inactive”.
With C=CC(N)=O the outcome [2] was “inactive”, the Potency [5] was “inactive” and the Potency [11] was “inactive”.
For C=C(C)C(=O)OCC1CO1 (centres undefined), the Potency [4] was “inactive”.
For Cc1cccc([N+](=O)[O-])c1, the outcome [2] was “inactive”.
In the case of ClC(Cl)=C(Cl)C(Cl)=C(Cl)Cl, the Potency [4] is reported as “inactive” and the Potency [5] is reported as “inactive”.
